The source of these data is PubChem BioAssay.

Inconclusive results are not listed. Active and inactive are the calls of the source.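 Rule for the calls, unless noted: active = percent response above a set limit, the screen-wide mean plus 3 SD (cut at about 130% in these data); inactive = the rest.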

A short description of experiment [1]: yeast TOR pathway RPL19A-GFP modulators, primary screen, cell-based, S. cerevisiae, multiplex flow cytometry (AID 1862; in the data active = percent of DMSO control GFP below about 86%;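 note: lower values mimic rapamycin by blocking the RPL19A rise seen in DMSO cells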). To be noted: S. cerevisiae RPL19A-GFP strain, flow cytometry fluorescence, 3 h; at 10 µM; stronger effect = lower value.
The nature of experiment [2]: modulators of MEP2-GFP levels in yeast, primary screen, S. cerevisiae, multiplex flow cytometry (AID 1867;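 active = GFP response, as percent of the DMSO control, above the screen-wide mean plus 3 SD, about 139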;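 note: median GFP channel fluorescence of barcode-gated MEP2-GFP cells measured by flow cytometry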). The following applies: S. cerevisiae MEP2-GFP strain, 3 h, at 10 µM, stronger effect = higher value, 100% means same as DMSO wells. On the technique in general: In flow cytometry, cells or beads pass a laser one at a time.
The nature of experiment [3]: modulators of CIT2-GFP expression in yeast, primary screen, S. cerevisiae, GFP fusion, multiplex flow cytometry (AID 1870).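 Note: barcoded CIT2-GFP strain pooled with four other GFP strains with rapamycin as positive control; median GFP fluorescence per well over plate mean of DMSO wells so 100% = DMSO.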 The following applies: 3 h, at 10 µM, stronger effect = higher value.
Experiment [4] is described as follows: modulators of LAP4-GFP expression in yeast, primary screen, S. cerevisiae, multiplex flow cytometry (AID 1873;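 active = GFP signal, as percent of the solvent control, above the screen mean plus 3 SD, about 149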). The following applies: 3 h, at 10 µM, stronger effect = higher value.
Experiment [5] can be described thus: modulators of AGP1-GFP expression in yeast TOR pathway, primary screen, cell-based, multiplex flow cytometry, S. cerevisiae (AID 1887;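 active = GFP signal above the screen-wide mean plus 3 SD, that is over about 124.5% of the solvent control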;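 note: AGP1-GFP fusion strain of S. cerevisiae within a five-strain barcoded multiplex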). To be noted: 3 h, at 10 µM, stronger effect = higher value.
Experiment [6] can be described thus: inhibitors of CD8+ T cell-vesicle binding, pilot screen, LFA-1/ICAM-1 modulator project, MLPCN validation set, flow cytometry (AID 2523;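 active = response below a set limit, under 55% cells CD8-positive and vesicle-bound, and CD8 cells' 90th-percentile brightness under 279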;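 for vesicle binding response: mean PE anti-B7-1 fluorescence of CD8+ cells relative to row control; 100% = QL9-loaded vesicles with DMSO vehicle in the same plate row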). To be noted: 2C mouse CD8+ T cells, at 7 µM, stronger effect = lower value; double positive events: measured here: CD8+/vesicle+ event percentage.
Experiment [7] has as its target Integrin beta-1 (Homo sapiens) + Integrin alpha-4 (Homo sapiens) (UniProt P13612+P05556). Description: inhibition of HUTS-21 binding to VLA-4, pilot screen, VLA-4 allosteric modulator project, U937 cells, HUTS-21 mAb, flow cytometry, validation set (AID 2674;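 active = inhibition above 50%, about 3 SD of the validation set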;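 note: antibody binding induced by the VLA-4 ligand LDV present at three times its Kd; 0% = LDV ligand with antibody and no compound and 100% = antibody without LDV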). The following applies: HUTS-21 LIBS mAb binding, at 6.7 µM, stronger effect = higher value, binding induced by LDV ligand.

Experiment [8] can be described thus: superoxide lowering in aged yeast cells, pilot screen, validation compound set (AID 2706;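 active = superoxide response below 65% of plate, a cut near 3 SD across the whole screen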;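 note: yeast exposed to compound for one week at 30 degrees C before staining; 100% = mean of all compound wells on the same plate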). The following applies: S. cerevisiae aging, superoxide DHE fluorescence; at 10 µM; stronger effect = lower value.
In experiment [9] the target is Beta-adrenergic receptor kinase 1 (Homo sapiens) (UniProt P25098). The experiment can be described thus: GRK2 binders displacing RNA aptamer, biochemical, validation, human GRK2, bead flow cytometry (AID 488806;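 active = aptamer binding inhibition above 30%, about 3 SD of noise from non-fluorescent compounds; inactive = inhibition at or below 30%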). The following applies: bead-bound GRK2, FAM-aptamer displacement, at 10 µM, stronger effect = higher value.
Chain of Beta-adrenergic receptor kinase 1 (Homo sapiens) (P25098 whole entry, looked up): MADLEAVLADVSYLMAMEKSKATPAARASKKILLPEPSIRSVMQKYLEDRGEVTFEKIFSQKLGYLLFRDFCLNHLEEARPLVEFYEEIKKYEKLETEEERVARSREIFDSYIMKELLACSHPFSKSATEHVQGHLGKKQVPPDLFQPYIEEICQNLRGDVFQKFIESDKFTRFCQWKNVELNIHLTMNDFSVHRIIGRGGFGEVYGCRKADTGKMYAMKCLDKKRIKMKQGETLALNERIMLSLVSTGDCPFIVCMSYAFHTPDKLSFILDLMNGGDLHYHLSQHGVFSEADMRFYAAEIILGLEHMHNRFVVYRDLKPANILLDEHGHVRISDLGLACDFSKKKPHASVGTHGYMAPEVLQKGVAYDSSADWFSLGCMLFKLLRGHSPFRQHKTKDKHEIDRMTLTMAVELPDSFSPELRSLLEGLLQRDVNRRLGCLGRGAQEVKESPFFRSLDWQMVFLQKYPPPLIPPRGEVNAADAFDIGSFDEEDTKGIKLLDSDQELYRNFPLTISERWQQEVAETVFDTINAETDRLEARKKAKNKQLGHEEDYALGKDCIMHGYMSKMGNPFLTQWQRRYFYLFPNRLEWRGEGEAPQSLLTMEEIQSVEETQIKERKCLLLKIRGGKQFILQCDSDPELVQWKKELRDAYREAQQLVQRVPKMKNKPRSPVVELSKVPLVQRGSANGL
Experiment [10] addresses Beta-2 adrenergic receptor (Homo sapiens) (UniProt P07550). Description: beta2AR agonists driving receptor internalization, pilot screen, cell-based, FAP fluorogen, flow cytometry, validation set (AID 504459;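 active = percent response above 42, roughly 3 SD of non-fluorescent test compounds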;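 note: agonist-driven loss of surface beta2AR via internalization measured by FAP dye flow cytometry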). To be noted: Am2.2-beta2AR cells, FAP surface receptor flow cytometry; at 10 µM; stronger effect = higher value.
The target of experiment [11] is AP-2 complex subunit beta (Homo sapiens) (UniProt P63010). Description: inhibitors of arrestin peptide binding to AP2, pilot screen, biochemical, validation set, GST-AP2 beads, flow cytometry (AID 504541;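 active = inhibition above 54%, about 3 SD of non-fluorescent compounds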;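 note: AP2 carries R879A mutation and is captured from E. coli lysate; bead-bound FITC arrestin peptide fluorescence measuring arrestin peptide binding to AP2; 0% = DMSO wells and 100% = excess unlabeled arrestin peptide control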). The following applies: FITC arrestin peptide, at 10 µM, stronger effect = higher value, AP2 beta2 appendage fragment, R879A mutant.
Chain of AP-2 complex subunit beta (Homo sapiens) (P63010 whole entry, looked up, the tested form may be a part, one chain of several): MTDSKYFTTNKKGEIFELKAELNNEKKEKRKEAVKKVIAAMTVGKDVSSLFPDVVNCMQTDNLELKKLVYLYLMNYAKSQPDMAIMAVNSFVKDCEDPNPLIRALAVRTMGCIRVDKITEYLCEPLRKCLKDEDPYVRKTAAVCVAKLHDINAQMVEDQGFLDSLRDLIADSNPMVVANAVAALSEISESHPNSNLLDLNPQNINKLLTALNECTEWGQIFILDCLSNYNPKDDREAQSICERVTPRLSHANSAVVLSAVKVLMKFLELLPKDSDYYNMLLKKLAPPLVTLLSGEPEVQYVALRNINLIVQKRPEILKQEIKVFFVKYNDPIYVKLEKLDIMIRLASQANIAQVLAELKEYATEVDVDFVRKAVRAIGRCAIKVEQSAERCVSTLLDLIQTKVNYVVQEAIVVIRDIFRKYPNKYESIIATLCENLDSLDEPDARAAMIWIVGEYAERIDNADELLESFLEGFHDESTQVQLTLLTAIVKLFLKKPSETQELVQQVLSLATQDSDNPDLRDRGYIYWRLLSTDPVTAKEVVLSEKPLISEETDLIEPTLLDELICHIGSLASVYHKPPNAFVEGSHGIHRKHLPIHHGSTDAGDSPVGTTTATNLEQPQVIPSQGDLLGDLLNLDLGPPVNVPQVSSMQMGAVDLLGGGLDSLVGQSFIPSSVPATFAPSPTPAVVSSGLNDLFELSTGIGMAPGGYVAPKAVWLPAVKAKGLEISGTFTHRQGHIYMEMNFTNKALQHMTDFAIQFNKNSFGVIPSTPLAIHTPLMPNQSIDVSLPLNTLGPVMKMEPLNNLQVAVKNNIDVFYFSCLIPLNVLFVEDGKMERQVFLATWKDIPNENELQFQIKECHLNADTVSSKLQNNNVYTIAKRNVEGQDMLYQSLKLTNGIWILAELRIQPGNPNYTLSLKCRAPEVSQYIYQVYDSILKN
Experiment [12] in a line: yeast V-ATPase proton transport modulators, S. cerevisiae, pHLuorin, HTS validation (AID 504600; in the data active = response above about 15%;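 note: plate controls were DMSO for no effect and reference compound for full effect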). The following applies: S. cerevisiae pHLuorin cytosolic pH, at 10 µM, stronger effect = higher value.
The subject of experiment [13] is anti-desmoglein-3 scFv antibody binding to human DSG3. The experiment can be described thus: inhibitors of anti-DSG3 scFv binding to DSG3, pilot screen, biochemical, validation compound set, bead-based, flow cytometry (AID 588368;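 active = binding below the plate cutoff, the plate median minus 3 SD, with a reading above zero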;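 note: signal is the median channel fluorescence of bead-bound GFP antibody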). To be noted: Protein G beads, DSG3-Fc, scFv-GFP binding, at 10 µM, stronger effect = lower value.
Experiment [14] is described as follows: inhibitors of fungal efflux pumps CDR1, CDR2, MDR1, pilot screen, validation compound set, multiplex, phenotypic (AID 588506;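 active = efflux inhibition above 0.42, the validation set average plus 4 SD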;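 note: Nile Red retained in cells so higher fluorescence means more efflux inhibition; 0 = negative control wells and 1 = enniatin B 25 µM full block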). The following applies: S. cerevisiae pump-expressing triplex, Nile Red efflux flow cytometry; at 10 µM; stronger effect = higher value; the pumps come from Candida albicans.
For experiment [15], the target named is ATP-binding cassette sub-family B member 6 (Homo sapiens) (UniProt Q9NP58). Description: ABCB6 transporter inhibitors, pilot screen, K562-ABCB6 cells, flow cytometry, validation set (AID 588550;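 active = inhibition above the screen-wide mean plus 3 SD, about 51%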;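 note: 0% = DMSO wells and 100% = benzethonium chloride 70 µM positive control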). To be noted: K562-ABCB6 porphyrin accumulation, 1 h, at 10 µM, stronger effect = higher value.
Chain of ATP-binding cassette sub-family B member 6 (Homo sapiens) (Q9NP58 whole entry, looked up): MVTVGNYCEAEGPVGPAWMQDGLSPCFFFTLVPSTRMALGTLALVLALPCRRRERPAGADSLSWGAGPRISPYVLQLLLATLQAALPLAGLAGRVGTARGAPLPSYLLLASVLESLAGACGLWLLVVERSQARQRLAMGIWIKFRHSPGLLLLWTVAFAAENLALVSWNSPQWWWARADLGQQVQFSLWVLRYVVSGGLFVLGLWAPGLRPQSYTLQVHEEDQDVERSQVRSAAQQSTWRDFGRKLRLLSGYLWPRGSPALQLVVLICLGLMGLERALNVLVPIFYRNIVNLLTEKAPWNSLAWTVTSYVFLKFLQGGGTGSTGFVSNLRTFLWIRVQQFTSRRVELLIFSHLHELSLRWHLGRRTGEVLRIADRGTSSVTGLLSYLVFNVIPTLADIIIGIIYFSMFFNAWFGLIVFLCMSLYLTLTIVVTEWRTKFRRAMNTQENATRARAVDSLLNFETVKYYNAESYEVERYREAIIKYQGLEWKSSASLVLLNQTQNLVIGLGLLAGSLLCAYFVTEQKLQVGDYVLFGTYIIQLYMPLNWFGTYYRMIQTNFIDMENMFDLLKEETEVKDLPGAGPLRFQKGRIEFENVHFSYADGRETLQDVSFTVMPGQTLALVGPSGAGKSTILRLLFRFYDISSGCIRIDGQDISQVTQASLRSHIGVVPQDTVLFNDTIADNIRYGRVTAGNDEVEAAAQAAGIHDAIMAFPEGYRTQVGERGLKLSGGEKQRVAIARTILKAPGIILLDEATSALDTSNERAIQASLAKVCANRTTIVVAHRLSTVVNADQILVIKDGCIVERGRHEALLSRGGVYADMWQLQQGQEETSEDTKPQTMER
A short description of experiment [16]: promoters of myeloid differentiation in arrested cells, primary screen, cell-based, GFP/MAC1 double positive, flow cytometry, validation set (AID 588685;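 active = differentiation response of at least 50%, scaled between solvent and reference control, from cells with both markers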;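 note: compound exposure lasts four days before antibody staining and flow analysis; 0% = DMSO wells and 100% = 5 µM fulvestrant positive control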). To be noted: ER-HoxA9 marrow cells, stronger effect = higher value, normalized: vehicle 0, fulvestrant 100.

Chain of Beta-2 adrenergic receptor (Homo sapiens) (P07550 whole entry, looked up): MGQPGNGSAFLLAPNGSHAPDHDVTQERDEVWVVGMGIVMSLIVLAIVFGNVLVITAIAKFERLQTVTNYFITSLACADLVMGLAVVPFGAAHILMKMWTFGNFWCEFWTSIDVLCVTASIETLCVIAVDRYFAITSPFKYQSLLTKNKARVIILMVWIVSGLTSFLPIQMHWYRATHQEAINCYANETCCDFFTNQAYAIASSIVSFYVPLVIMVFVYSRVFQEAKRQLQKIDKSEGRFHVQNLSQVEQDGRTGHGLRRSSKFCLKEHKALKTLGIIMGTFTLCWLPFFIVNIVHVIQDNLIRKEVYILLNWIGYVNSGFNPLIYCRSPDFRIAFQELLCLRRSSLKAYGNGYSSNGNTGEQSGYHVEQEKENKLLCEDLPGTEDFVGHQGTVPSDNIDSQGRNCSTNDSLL
Chain of Integrin beta-1 (Homo sapiens) + Integrin alpha-4 (Homo sapiens) (P05556 whole entry, looked up): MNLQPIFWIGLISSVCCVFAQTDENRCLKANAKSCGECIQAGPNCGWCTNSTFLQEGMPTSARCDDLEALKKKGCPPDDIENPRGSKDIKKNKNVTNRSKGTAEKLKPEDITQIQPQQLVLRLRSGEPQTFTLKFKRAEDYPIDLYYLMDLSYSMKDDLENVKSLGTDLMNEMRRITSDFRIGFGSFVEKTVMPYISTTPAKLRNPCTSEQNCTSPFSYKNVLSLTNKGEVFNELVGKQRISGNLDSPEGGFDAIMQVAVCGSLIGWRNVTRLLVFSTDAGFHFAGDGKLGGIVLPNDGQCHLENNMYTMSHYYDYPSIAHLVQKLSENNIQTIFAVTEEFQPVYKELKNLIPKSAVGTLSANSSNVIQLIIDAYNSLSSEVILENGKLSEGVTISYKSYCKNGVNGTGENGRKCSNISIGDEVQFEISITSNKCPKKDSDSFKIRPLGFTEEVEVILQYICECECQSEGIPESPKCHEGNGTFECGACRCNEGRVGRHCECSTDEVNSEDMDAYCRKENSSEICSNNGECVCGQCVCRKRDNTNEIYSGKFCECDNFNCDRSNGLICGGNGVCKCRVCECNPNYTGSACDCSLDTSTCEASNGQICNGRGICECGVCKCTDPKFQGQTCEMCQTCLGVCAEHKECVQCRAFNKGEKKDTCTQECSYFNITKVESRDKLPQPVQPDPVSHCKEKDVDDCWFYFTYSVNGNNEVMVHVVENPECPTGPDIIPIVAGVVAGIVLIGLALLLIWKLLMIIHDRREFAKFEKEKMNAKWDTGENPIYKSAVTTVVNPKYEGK
Chain of Integrin beta-1 (Homo sapiens) + Integrin alpha-4 (Homo sapiens) (P13612 whole entry, looked up): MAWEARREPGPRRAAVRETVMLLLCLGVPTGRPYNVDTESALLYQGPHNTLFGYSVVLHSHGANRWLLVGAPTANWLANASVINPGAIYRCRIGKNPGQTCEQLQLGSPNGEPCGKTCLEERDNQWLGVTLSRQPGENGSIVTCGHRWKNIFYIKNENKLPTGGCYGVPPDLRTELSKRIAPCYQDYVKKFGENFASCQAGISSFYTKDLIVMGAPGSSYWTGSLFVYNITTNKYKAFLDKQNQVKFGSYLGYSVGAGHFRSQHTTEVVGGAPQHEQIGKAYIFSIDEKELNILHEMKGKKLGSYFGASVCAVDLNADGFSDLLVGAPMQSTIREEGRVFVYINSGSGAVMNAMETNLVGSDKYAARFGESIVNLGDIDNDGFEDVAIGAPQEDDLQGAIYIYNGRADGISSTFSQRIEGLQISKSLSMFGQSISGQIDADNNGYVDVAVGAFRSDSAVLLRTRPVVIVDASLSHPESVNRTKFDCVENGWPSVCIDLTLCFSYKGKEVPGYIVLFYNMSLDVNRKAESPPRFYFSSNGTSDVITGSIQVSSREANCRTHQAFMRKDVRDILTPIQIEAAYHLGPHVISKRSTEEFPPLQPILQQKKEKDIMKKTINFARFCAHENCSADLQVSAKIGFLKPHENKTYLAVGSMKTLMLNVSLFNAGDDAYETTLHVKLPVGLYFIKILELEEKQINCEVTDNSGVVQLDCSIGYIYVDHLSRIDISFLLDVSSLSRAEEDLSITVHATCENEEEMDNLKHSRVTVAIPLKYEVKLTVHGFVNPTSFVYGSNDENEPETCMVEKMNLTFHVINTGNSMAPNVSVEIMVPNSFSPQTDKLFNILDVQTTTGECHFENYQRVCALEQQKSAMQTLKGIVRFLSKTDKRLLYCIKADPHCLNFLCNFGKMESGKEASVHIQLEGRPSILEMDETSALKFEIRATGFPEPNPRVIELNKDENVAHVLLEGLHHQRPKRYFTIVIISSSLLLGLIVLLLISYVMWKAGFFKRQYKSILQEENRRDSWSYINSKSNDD

The inhibition is the relative decrease from the control value, in per cent. On to `Cc1ccc(C)c(OCCCC(C)(C)C(=O)O)c1`, for which the percent of DMSO control GFP in experiment [1] is 98% (inactive). For the same compound, the figures for the GFP response vs DMSO in experiment [2] and in experiment [4] were 97.2% (inactive) and 122% (inactive), respectively. Besides, the percent response of DMSO control in experiment [3] was 95.4% (inactive). Besides, the GFP response, % of DMSO in experiment [5] was 89.6% (inactive). The double positive events in experiment [6] was 62.8%. In addition, the vesicle binding response in experiment [6] was 203% (inactive). Also, the figures for the inhibition in experiment [7], in experiment [11] and in [15] were -0.45% (inactive), -6.6% (inactive) and 10% (inactive), respectively. Besides, the superoxide response (% of plate) in experiment [8] is 104% (inactive). Besides, in experiment [9], the aptamer binding inhibition was 4% (inactive). Besides, the response in experiment [10] was -7.3% (inactive); in experiment [12], 4.38% (inactive). Also, the binding (% of control) in experiment [13] was 96.4% (inactive). Further, the efflux inhibition (fraction of control) in experiment [14] was 0.05 (inactive). Besides, the differentiation response in [16] was 6.11% (inactive).

In the case of `Cc1ccc2[nH]c3c(=O)n(CCc4cnc[nH]4)cnc3c2c1`, in experiment [1], the percent of DMSO control GFP was 96.4% (inactive). Besides, the GFP response vs DMSO in experiment [2] is 99.7% (inactive); in experiment [4], 97% (inactive). For the same compound, in experiment [3], the percent response of DMSO control was 105% (inactive). In experiment [5], the GFP response, % of DMSO is 103% (inactive). Further, the double positive events in [6] turned out to be 65.2%. For the same compound, the vesicle binding response in [6] was 172% (inactive). Further, the figures for the inhibition in [7], in experiment [11] and in experiment [15] were -17.2% (inactive), -15.4% (inactive) and 10% (inactive), respectively. Besides, the superoxide response (% of plate) in experiment [8] was 93.1% (inactive). The aptamer binding inhibition in experiment [9] is 0% (inactive). For the same compound, the response is -13.6% (inactive) in experiment [10] and 1.97% (inactive) in experiment [12]. Moreover, the binding (% of control) in [13] was 103% (inactive). Moreover, in experiment [14], the efflux inhibition (fraction of control) was -0.58 (inactive). Further, the differentiation response in experiment [16] was -14.8% (inactive).

Regarding `S=C(NCc1ccccc1)NCc1cccc(CNC(=S)NCc2ccccc2)c1`, in experiment [1], the percent of DMSO control GFP was 105% (inactive). For the same compound, the figures for the GFP response vs DMSO in [2] and in experiment [4] were 98.6% (inactive) and 108% (inactive), respectively. Moreover, the percent response of DMSO control in experiment [3] is 93.8% (inactive). Also, the GFP response, % of DMSO in experiment [5] was 120% (inactive). This compound gave a double positive events in [6] of 62.4%. Further, the vesicle binding response in [6] is 205% (inactive). Besides, the inhibition is 9.1% (inactive) in experiment [7], 2.64% (inactive) in experiment [11] and 2% (inactive) in experiment [15]. The superoxide response (% of plate) in [8] was 81.9% (inactive). In [9], the aptamer binding inhibition was -2% (inactive). Further, the response in experiment [10] was -21.3% (inactive); in experiment [12], -2.61% (inactive). Also, in experiment [13], the binding (% of control) was 100% (inactive). The efflux inhibition (fraction of control) in [14] was 0.33 (inactive). Further, in [16], the differentiation response was 1.91% (inactive).

As for `CC(=O)Oc1c2occc2cc2ccc(=O)oc12`, the percent of DMSO control GFP in [1] is 98.4% (inactive). Moreover, the GFP response vs DMSO in experiment [2] was 103% (inactive); in [4] it was 114% (inactive). Besides, the percent response of DMSO control in experiment [3] is 87.2% (inactive). Also, the GFP response, % of DMSO in experiment [5] is 98.9% (inactive). Besides, the double positive events in [6] was determined as 57.9%. Further, the vesicle binding response in [6] is 140% (inactive). Besides, the inhibition was -11.3% (inactive) in experiment [7], 7.26% (inactive) in [11] and 8% (inactive) in [15]. Also, the superoxide response (% of plate) in experiment [8] was 101% (inactive). Further, the aptamer binding inhibition in experiment [9] is 3% (inactive). Also, the response was 9.55% (inactive) in experiment [10] and -2.03% (inactive) in experiment [12]. Further, in experiment [13], the binding (% of control) is 101% (inactive). Also, in [14], the efflux inhibition (fraction of control) was 0.51 (active). Moreover, the differentiation response in [16] is 10.4% (inactive).
